Bioassay records from PubChem.
KB-V1 MDR tox: kills drug-selected multidrug resistant KB-V1 cells; KB-V1 MDR cells viability, CellTiter-Glo, 72 h; AID 1347076; 400,000 tested, 3.4% active; Potency, µM (series often up to 46.1 µM), actives largely listed as cytotoxic; further: on the % scale 0 is the no-effect control and ±100 the full control effect; nearly all actives have a fitted effect of over 60% in size
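KB-V1 MDR subline cells in DMEM (phenol-red free, 10% FBS) exposed to compounds in qHTS concentration series for 72 h at 37 degrees C. Viability read by CellTiter-Glo luminescence; concentration-effect curves fitted after normalization and correction.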
KB-3-1 cytotox: KB-3-1 parental cell cytotoxicity; Potency, µM (doses to about 46.1 µM), most hits filed as cytotoxic; 400,000 tested, 1.4% active; KB-3-1 viability, CellTiter-Glo ATP luminescence, 72 h; further: on the % scale 0 is the no-effect control and ±100 the full control effect; nearly all actives have a fitted effect of over 60% in size
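Luminescent ATP read-out (CellTiter-Glo) measures survival of drug-naive KB-3-1 cells after 72 h compound exposure at 37 °C. Titration series was screened from lowest to highest concentration, with DMSO vehicle plates as background controls.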
MCF10A rereplic: inducers of DNA re-replication in MCF 10A breast cells. 350,000 tested, 2.9% active. Potency, µM (titrated, usually from 46.1 µM), without a hit: at the top dose activity, positive = re-replication, actives largely listed as activators. MCF 10A DNA re-replication, Hoechst nuclear intensity, 48 h. AID 624296; further: % of control where 0% means no effect; nearly all actives have a fitted effect of over 50% in size
SW480 rerep: inducers of DNA re-replication in SW480 colon cancer cells. SW480 DNA re-replication, Hoechst DNA content imaging, 48 h. Potency, µM (titrated, usually from 46.1 µM), for inactives: top-dose re-replication activation, hits mostly activators. 340,000 tested, 1.8% active; further: % of control where 0% means no effect; nearly all actives have a fitted effect of over 55% in size
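SW480 cells exposed to compounds for 48 hr at 37 C, 5% CO2, then Hoechst-stained 40 min. Nuclear DNA content imaged by fluorescence scanning (405 nm excitation, 500-530 nm emission); re-replication scored as increased high-intensity nuclei.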
ELG1 repair inh: ELG1-dependent DNA repair inhibition. 330,000 tested, 2.3% active. HEK293T ELG1-luciferase reporter, luminescence, 16 h; DNA damage induced by 5-fluorouridine. Potency, µM (top dose mostly 46.1 µM), inactives show at the top dose activity change, negative = inhibition, most hits filed as inhibitors; further: on the % scale 0 is the no-effect control and ±100 the full control effect; nearly all actives have a fitted effect of over 55% in size
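Step one: seed 2,000 cells per well. Step two: pin-transfer compound or DMSO alongside 5-fluorouridine. Step three: incubate 16 hr, 37 °C, 5% CO2. Step four: add ONE-Glo, wait 30 min, read luminescence.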
Active calls of the source: *; i = inactive; ? = inconclusive; . = no result given; ! = not active in a repeat. A selection: hits, their analogues and other compounds. The true share with any hit is near 8.1%. The call rests on the fitted dose curve; in most records, active means well fitted curve in the direction sought with a large enough effect; inconclusive means small, poorly fitted or top-dose-only effect, or another doubt; inactive means no such curve, though single readings can be large; an effect the other way counts as inactive or inconclusive. Potency means the concentration at half of the fitted maximal effect.

SMILES	KB-V1 MDR tox	KB-3-1 cytotox	MCF10A rereplic	SW480 rerep	ELG1 repair inh
COC(=O)C1=CN(c2ccc(C(C)(C)C)cc2)C(N)=C(C#N)C1c1ccc(OC)cc1 (centres undefined)	?	i	.	.	.
CCSc1nnc(NC(=O)c2cccc(S(=O)(=O)N(C)c3ccc(C)cc3)c2)s1	15µM*	i	?	18µM*	3%
Cc1nn2c(N)c(C#N)cnc2c1-c1ccc(Cl)cc1	i	i	-2%	0%	?
O=C(COC(=O)c1cccnc1SC(F)F)NC1CC1	i	i	-1%	-13%	?
Fc1cc2nccnc2cc1N1CCSCC1	i	i	-3%	-8%	4%
Cc1ccccc1C(=O)Nc1cccc(NC(=O)c2ccc(-c3ccc(Br)cc3)o2)c1	i	i	?	22%	9.2µM*
O=C(NCc1ccccc1)c1ccc(F)c(S(=O)(=O)N2CCOCC2)c1	i	i	1%	2%	-5%
CCN(c1ccccc1)S(=O)(=O)c1ccc(Cl)c(NC(=O)Nc2ccc(Cl)cc2C#N)c1	?	?	?	?	-25%
CC(C)(C)C1CCc2c(sc(NC(=O)c3ccncc3)c2C(N)=O)C1 (centres undefined)	12µM*	i	13%	-2%	?
Cc1ccc2ccccc2c1CSc1nc(N)nc2c1ncn2CC(C)C	21µM*	i	21%	2%	.
COc1cc(C2C(C#N)=C(N)Oc3cc(C)n(Cc4ccccn4)c(=O)c32)cc2c1OCO2 (centres undefined)	.	.	.	.	10%
C=C1CC2C3C=C(C)C4=CC(=O)CCC4(C)C3CCC2(C)[C@@]1(OC(C)=O)C(C)=O (some centres undefined)	.	.	10%	-8%	.
COc1cccc(CNC(=O)COC(=O)c2nc(Cl)c(Cl)c(Cl)c2Cl)c1	i	?	7.3µM*	12µM*	-29%
Cc1sc(NC(=O)CS(=O)(=O)c2ccccc2)c(C(N)=O)c1C	?	i	2%	-1%	?
CCOC(=O)c1c(NC(=O)COC(=O)CCCOc2ccc(OC)cc2)sc(C(=O)NC)c1C	i	i	1%	-56%	-12%
COc1ccc(C(C)=O)cc1CC(=O)NC1CCCCCC1	i	i	-8%	-8%	2%
COC(=O)Cn1nc(-c2ccc(C)c(S(=O)(=O)N(C)C)c2)c2ccccc2c1=O	18µM*	i	17%	-2%	-14%
CCCCCCCCN1C(=O)[C@H](CC(=O)NCCCOCCCC)C[C@@]2(C(=O)OC)CCCCC=C12	13µM*	?	.	.	.
Cc1ccc(C(C)C)cc1OCC(=O)Nc1nnc(C2CC2)s1	?	?	23%	2%	9%
CCOc1ccc(NC2=CC(=O)C(=O)c3ccccc32)cc1	4.1µM*	6.5µM*	?	13µM*	.
CCCc1nc(SCC(=O)Nc2nc3c(s2)CCCC3)c2ccccc2n1	i	i	16µM*	8%	-11%
CCCC(C)c1nnc(NC(=O)C2CCCO2)s1 (centres undefined)	i	i	5.2µM*	21µM*	?
CS(=O)(=O)N(CC(=O)Nc1ccccc1Br)Cc1ccccc1	?	i	?	-5%	-10%
CC(=O)N/C(=C/c1ccc(OS(=O)(=O)c2ccc(C)cc2)cc1)C(=O)NCCO	i	i	11%	4%	-7%
O=C(NCc1ccc(F)cc1)c1cccc(S(=O)(=O)N2CCCC2)c1	23µM*	i	19%	-1%	?
SMILES	KB-V1 MDR tox	KB-3-1 cytotox	MCF10A rereplic	SW480 rerep	ELG1 repair inh
O=c1[nH]c2cc3c(cc2cc1CN(Cc1cccnc1)Cc1nnnn1Cc1ccco1)OCCO3	i	i	3%	1%	23µM*
COc1cc([N+](=O)[O-])ccc1-c1ccc(/C=N/NC(=O)c2ccccc2O)o1	.	.	.	.	15µM*
C=CCn1c(SCC(=O)c2c(C)[nH]c3ccccc23)nnc1-c1ccncc1	i	i	4%	0%	16%
C=CCN(c1ccccc1)S(=O)(=O)c1cccc(C(=O)NCc2ccncc2)c1	?	i	3%	-6%	8.2µM*
COc1ccc(OC)c(NC(=O)C2CCCN(S(=O)(=O)c3cccc4nsnc34)C2)c1 (centres undefined)	i	i	-3%	-4%	21µM*
Cc1ccc(Cn2nnnc2CN2CCC(c3nc4ccc(Cl)cc4[nH]3)CC2)cc1	3.3µM*	18µM*	?	12%	23µM*
CCN(c1ccccc1)S(=O)(=O)c1ccc(C(=O)Nc2cccc(NC(C)=O)c2)cc1	i	i	5%	29%	?
COc1ccc(NC(=O)c2sc(=O)n(Cc3ccccc3C#N)c2C)cc1OC	5.8µM*	?	.	.	.
CCOC(=O)c1sc(NC(=O)C(CC)Sc2nnc3c4ccccc4n(CC)c3n2)nc1C (centres undefined)	i	i	0%	1%	-2%
COc1ccc(/C=N/n2cc(-c3ccc(OC)cc3)nc2N)cc1	i	i	-13%	?	-1%
O=C(NCc1cccnc1)/C(=C/c1ccc(-c2ccc(Cl)cc2)o1)S(=O)(=O)c1ccccc1	?	i	9.2µM*	9.2µM*	?
CCOC(=O)CSc1nc2c(sc3ccccc32)c(=O)n1Cc1ccc(C)cc1	i	i	.	.	.
Cc1c(C(=O)Nc2ccc(Cl)cc2)c2ccccn2c1C(=O)c1ccc([N+](=O)[O-])cc1	i	i	6%	19%	1%
NC(=O)c1ccsc1NC(=O)COC(=O)c1ccc(Cl)c(N)c1	i	i	1%	-10%	12µM*
CCC(C)Sc1cc(-c2nc3ccccn3c2NC2CCCCC2)ccc1OC (centres undefined)	12µM*!	?	21µM*	16µM*	?
COc1ccc(N2C(=O)c3cccc4cccc(c34)C2=O)cc1	i	i	2%	13µM*	3%
O=C(CSc1nc2ccccc2s1)N/N=C/c1ccccc1C(=O)O	i	i	1%	-1%	?
Cc1sc(-n2c(C)cc(C=O)c2C)c(C(=O)O)c1C	i	i	-3%	-5%	15%
Cn1cnc(S(=O)(=O)N2CCCCC2c2cc(C(=O)Nc3ccccc3Cl)no2)c1 (centres undefined)	i	i	.	.	.
COc1nc(Nc2ccc(OC)c(Cl)c2)nc(OC)n1	18µM*	?	2%	-5%	15%
